PubChem BioAssay AID504373 (National Center for Advancing Translational Sciences (NCATS), 2011)
Inconclusive results are not listed. Activity calls are given as the source filed them.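 How the source made its calls: active means fewer circulating green fluorescent tagged thrombocytes in treated fish, with no visible harm to the embryos; inconclusive means compound visibly harmful to the embryos; inactive means no drop in circulating tagged thrombocytes.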

Assay: qHTS Assay for Compounds Blocking the Interaction Between CBF-beta and RUNX1 for the Treatment of Acute Myeloid Leukemia: Zebrafish assay for Hematopoiesis, SAR for Probe
Conditions: GFP-cd41 zebrafish embryos, microscopy, 5 days, stronger effect = lower value
Text: NIH Chemical Genomics Center [NCGC] NIH Molecular Libraries Probe Production centers Network [MLPCN] MLPCN Grant: X01MH083259-01 Assay Submitter (PI): Paul Liu NCGC Assay Overview: Core Binding Factor (CBF) abnormalities are associated with 20-25% of all acute myeloid leukemias (AML), of which 5-10% are further sub classified as acute myelomonocytic leukemia with eosinophilia, also known as M4Eo in the FAB classification scheme. This subtype of leukemia is usually associated with chromosome 16 inversion (p13:q22). Chromosome 16 inversion results in formation of the fusion oncogene CBFB-MYH11, which encodes the fusion protein CBF-beta-SMMHC. […] It has been hypothesized that the interference of CBF-beta and RUNX1 binding could have therapeutic implications for patients with CBF mediated leukemias. We developed a CBF-beta and RUNX1 binding assay in AlphaScreenTM format and optimized it for high throughput screening to search for inhibitors. The goal of this project is to screen MLPCN's compound collection (MLSMR) for identifying the inhibitors of the interaction between CBF-beta and RUNX1 proteins as research probes. If these probes work well in the animal models, the ultimate goal of this project is to development a new drug treatment for this disease. […] These fish contain a genomic modulation where GFP has been fused to cd41, a marker for thrombocytes, and thus circulating thrombocytes can be easily imaged in anesthetized fish.
Assay protocol: GFP-cd41 zebrafish were kindly provided by the Liu lab. Zebrafish embryos were incubated with compound (<0.1% DMSO final) at 48 hours post fertilization, for 5 days. Embryos were manually scored under a microscope with GFP illumination for circulating GFP-tagged thrombocytes. Keywords: MLSMR, MLPCN, NIH Roadmap, qHTS, NCGC, Core binding factor, CBF, CBF-beta, Acute myeloid leukemia

SMILES | fish with circulating GFP thrombocytes (at 25 µM) | fish with circulating GFP thrombocytes (at 50 uM)
CCN(CC)CCN1C(=O)CN=C(c2ccc[nH]2)c2cc(Cl)ccc21 | 45.8% (active) | 70.8%
CN1C(=O)CN=C(c2ccc[nH]2)c2cc(Cl)ccc21 (tested in a mixture with another compound) | 29.2% (active) | 0%
CCN(CC)CCN1C(=O)CN=C(c2ccccn2)c2cc(Cl)ccc21 | 66.7% (active) | 66.7%
